Assay results as given in publication doi:10.1101/2024.03.05.583629.

molecular target: pT7_6His-AlfaTag-ZIF268 (human, UniProt P18146 335-423); assay: PADIT-seq; details: dsDNA, one strand shown

| Sequence | binding signal [log2FC] |
| --- | --- |
| CTCGAGGATATCAAGATCTGGCCTCGGCCGCCCACCCGGAACCTCTAGCTAGCCGACTCACTATAGGGATAATCGCCCTGAGCAAAGACC | 0.112 ± 0.113 |
| CTCGAGGATATCAAGATCTGGCCTCGGCATACCACGCGGAACCTCTAGCTAGCCGACTCACTATAGGGATAATCGCCCTGAGCAAAGACC | 0.123 ± 0.0818 |
| CTCGAGGATATCAAGATCTGGCCTCGGCTGCCCACGCGGAACCTCTAGCTAGCCGACTCACTATAGGGATAATCGCCCTGAGCAAAGACC | 0.958 ± 0.086 |
| CTCGAGGATATCAAGATCTGGCCTCGGCGCGTGGTCTGGAACCTCTAGCTAGCCGACTCACTATAGGGATAATCGCCCTGAGCAAAGACC | 0.117 ± 0.101 |
| CTCGAGGATATCAAGATCTGGCCTCGGCGCGTGGATGGGAACCTCTAGCTAGCCGACTCACTATAGGGATAATCGCCCTGAGCAAAGACC | 0.000457 ± 0.106 |
| CTCGAGGATATCAAGATCTGGCCTCGGCGCGTCGGCGGGAACCTCTAGCTAGCCGACTCACTATAGGGATAATCGCCCTGAGCAAAGACC | 0.627 ± 0.116 |
| CTCGAGGATATCAAGATCTGGCCTCGGCGCGTGGTTTGGAACCTCTAGCTAGCCGACTCACTATAGGGATAATCGCCCTGAGCAAAGACC | 0.236 ± 0.101 |
| CTCGAGGATATCAAGATCTGGCCTCGGCCGCCCAAGGGGAACCTCTAGCTAGCCGACTCACTATAGGGATAATCGCCCTGAGCAAAGACC | 0.0235 ± 0.109 |
| CTCGAGGATATCAAGATCTGGCCTCGGCGCGCGGGCGGGAACCTCTAGCTAGCCGACTCACTATAGGGATAATCGCCCTGAGCAAAGACC | 1.18 ± 0.1 |
| CTCGAGGATATCAAGATCTGGCCTCGGCGTTTGGGCGGGAACCTCTAGCTAGCCGACTCACTATAGGGATAATCGCCCTGAGCAAAGACC | 0.123 ± 0.0893 |
| CTCGAGGATATCAAGATCTGGCCTCGGCGCGTGGTGTGGAACCTCTAGCTAGCCGACTCACTATAGGGATAATCGCCCTGAGCAAAGACC | 0.166 ± 0.105 |
| CTCGAGGATATCAAGATCTGGCCTCGGCGCGGTGGCGGGAACCTCTAGCTAGCCGACTCACTATAGGGATAATCGCCCTGAGCAAAGACC | 0.175 ± 0.118 |
| CTCGAGGATATCAAGATCTGGCCTCGGCGCGTGGCAAGGAACCTCTAGCTAGCCGACTCACTATAGGGATAATCGCCCTGAGCAAAGACC | 0.0121 ± 0.1 |
| CTCGAGGATATCAAGATCTGGCCTCGGCCGCCCACATGGAACCTCTAGCTAGCCGACTCACTATAGGGATAATCGCCCTGAGCAAAGACC | 1.03 ± 0.0882 |
| CTCGAGGATATCAAGATCTGGCCTCGGCGCGTAGGCGGGAACCTCTAGCTAGCCGACTCACTATAGGGATAATCGCCCTGAGCAAAGACC | 3.65 ± 0.0875 |
| CTCGAGGATATCAAGATCTGGCCTCGGCGCGTGGTCGGGAACCTCTAGCTAGCCGACTCACTATAGGGATAATCGCCCTGAGCAAAGACC | 0.471 ± 0.1 |
| CTCGAGGATATCAAGATCTGGCCTCGGCGCGTGCGCGGGAACCTCTAGCTAGCCGACTCACTATAGGGATAATCGCCCTGAGCAAAGACC | 0.264 ± 0.107 |
| CTCGAGGATATCAAGATCTGGCCTCGGCGCGTGGGATGGAACCTCTAGCTAGCCGACTCACTATAGGGATAATCGCCCTGAGCAAAGACC | 2.17 ± 0.107 |
| CTCGAGGATATCAAGATCTGGCCTCGGCAAGTGGGCGGGAACCTCTAGCTAGCCGACTCACTATAGGGATAATCGCCCTGAGCAAAGACC | 2.06 ± 0.0801 |
| CTCGAGGATATCAAGATCTGGCCTCGGCGCGCTGGCGGGAACCTCTAGCTAGCCGACTCACTATAGGGATAATCGCCCTGAGCAAAGACC | 0.0489 ± 0.154 |
| CTCGAGGATATCAAGATCTGGCCTCGGCGCGTGGGGCGGAACCTCTAGCTAGCCGACTCACTATAGGGATAATCGCCCTGAGCAAAGACC | 0.735 ± 0.107 |
| CTCGAGGATATCAAGATCTGGCCTCGGCCGCCCGCGCGGAACCTCTAGCTAGCCGACTCACTATAGGGATAATCGCCCTGAGCAAAGACC | 0.122 ± 0.126 |
| CTCGAGGATATCAAGATCTGGCCTCGGCGCGTGGCTCGGAACCTCTAGCTAGCCGACTCACTATAGGGATAATCGCCCTGAGCAAAGACC | 0.122 ± 0.1 |
| CTCGAGGATATCAAGATCTGGCCTCGGCCGCCCACGCGGAACCTCTAGCTAGCCGACTCACTATAGGGATAATCGCCCTGAGCAAAGACC | 2.69 ± 0.0695 |
| CTCGAGGATATCAAGATCTGGCCTCGGCCGCCCACGAGGAACCTCTAGCTAGCCGACTCACTATAGGGATAATCGCCCTGAGCAAAGACC | 0.778 ± 0.094 |
| CTCGAGGATATCAAGATCTGGCCTCGGCGTTCCACGCGGAACCTCTAGCTAGCCGACTCACTATAGGGATAATCGCCCTGAGCAAAGACC | 0.016 ± 0.0847 |
